Experimental data from PubChem BioAssay (NCI).
This is part of a sample that, as a whole, favours compounds with a hit. Of some 83,000 tested, about 20% had one in any assay.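 Results are percent growth after 48 hours of single-concentration exposure. 100 means growth as in untreated cells, lower positive values show inhibition; negative values down to -100 show cell death.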 Active and inactive are the calls of the source. How the source made its calls: active means growth percent below 10; inactive means the rest.

Experiments:
Experiment in all cases: NCI-60 one-dose screen, 48 h (100 = growth as untreated, 0 = no growth, -100 = all killed)
Settings in all cases: 10 µM
K-562 leukemia = test system: K-562 leukemia
MDA-MB-231 breast = test system: MDA-MB-231 breast
SF-268 CNS = test system: SF-268 CNS
SF-295 CNS = test system: SF-295 CNS
SF-539 CNS = test system: SF-539 CNS
UACC-257 melanoma = test system: UACC-257 melanoma
M14 melanoma = test system: M14 melanoma
HCT-15 colon = test system: HCT-15 colon
HT29 colon = test system: HT29 colon
SNB-75 CNS = test system: SNB-75 CNS
SNB-19 CNS = test system: SNB-19 CNS
U251 CNS = test system: U251 CNS
PC-3 prostate = test system: PC-3 prostate
SK-MEL-5 melanoma = test system: SK-MEL-5 melanoma
UACC-62 melanoma = test system: UACC-62 melanoma
LOX IMVI melanoma = test system: LOX IMVI melanoma
SK-MEL-28 melanoma = test system: SK-MEL-28 melanoma
DU-145 prostate = test system: DU-145 prostate
RXF 393 renal = test system: RXF 393 renal
MALME-3M melanoma = test system: MALME-3M melanoma

Measured: growth

CCN(CC)CCN1c2nc3ccccc3cc2Sc2cc3ccccc3nc21
active: K-562 leukemia -69.1% | MDA-MB-231 breast -0.0354% | SF-295 CNS -49.2% | SF-539 CNS -100% | UACC-257 melanoma 8.34% | M14 melanoma -65% | HCT-15 colon 3.28% | HT29 colon -92.3% | SNB-75 CNS -7.91% | U251 CNS 5.23% | PC-3 prostate -13.8% | SK-MEL-5 melanoma -68.1% | UACC-62 melanoma -0.283% | LOX IMVI melanoma -100% | SK-MEL-28 melanoma -50.4%
inactive: SF-268 CNS 12.2% | SNB-19 CNS 36.4%

O=C(N/N=C/c1ccc(Cl)cc1)c1ccccc1Nc1cccc(C(F)(F)F)c1
inactive: K-562 leukemia 59.9% | MDA-MB-231 breast 74.5% | SF-268 CNS 84.6% | SF-295 CNS 86.8% | SF-539 CNS 48.9% | UACC-257 melanoma 96.9% | M14 melanoma 91.5% | HCT-15 colon 79.1% | HT29 colon 75.8% | SNB-75 CNS 78.7% | SNB-19 CNS 88.4% | U251 CNS 72% | PC-3 prostate 71.6% | SK-MEL-5 melanoma 34% | UACC-62 melanoma 76.4% | LOX IMVI melanoma 83.7% | SK-MEL-28 melanoma 79.8%

Cc1c(C(N)=O)sc2c1c(=O)n(Cc1ccccc1)c1nnc(-c3ccc(Br)cc3)n21
inactive: DU-145 prostate 31.7% | MDA-MB-231 breast 18.8% | RXF 393 renal 15.9% | SF-268 CNS 29.4% | SF-295 CNS 15.8% | SF-539 CNS 13.1% | HCT-15 colon 25.3% | HT29 colon 28.6% | SNB-19 CNS 51.8% | U251 CNS 11.5% | PC-3 prostate 37.2% | SK-MEL-28 melanoma 46.2%
active: UACC-257 melanoma -0.619% | M14 melanoma -22.5% | SK-MEL-5 melanoma -38.2% | UACC-62 melanoma 6.17% | LOX IMVI melanoma 5.15%

Nc1cc(-c2ccc(Cl)cc2)nn1-c1nc2ccccc2nc1Cc1ccccc1
inactive: MALME-3M melanoma 101% | MDA-MB-231 breast 75.1% | RXF 393 renal 78.7% | SF-539 CNS 99.5% | UACC-257 melanoma 101% | M14 melanoma 89.6% | HCT-15 colon 74.4% | HT29 colon 69.7% | SNB-75 CNS 84.4% | SNB-19 CNS 89.9% | U251 CNS 90.8% | SK-MEL-5 melanoma 86.7% | UACC-62 melanoma 87.8% | LOX IMVI melanoma 93.3%

CC(=O)COc1ccc(Cl)cc1Cl
inactive: DU-145 prostate 106% | MDA-MB-231 breast 105% | RXF 393 renal 107% | SF-268 CNS 109% | SF-295 CNS 103% | SF-539 CNS 114% | UACC-257 melanoma 112% | M14 melanoma 110% | HCT-15 colon 107% | HT29 colon 105% | SNB-19 CNS 118% | U251 CNS 97.9% | PC-3 prostate 102% | SK-MEL-5 melanoma 99.8% | LOX IMVI melanoma 94.9% | SK-MEL-28 melanoma 113%

O=C(N/N=C/c1c(Cl)cccc1Cl)c1ccccc1Nc1cccc(C(F)(F)F)c1
inactive: K-562 leukemia 77.2% | MDA-MB-231 breast 83.2% | SF-268 CNS 95.5% | SF-295 CNS 61.5% | SF-539 CNS 75% | UACC-257 melanoma 102% | M14 melanoma 99.4% | HCT-15 colon 88.5% | HT29 colon 103% | SNB-75 CNS 105% | SNB-19 CNS 97% | U251 CNS 89.9% | PC-3 prostate 89.9% | SK-MEL-5 melanoma 72.9% | UACC-62 melanoma 87.1% | LOX IMVI melanoma 76.3% | SK-MEL-28 melanoma 99.5%

COc1ccc2c(c1)CC=C1[C@@H]2CC[C@]2(C)C(=O)/C(=N/O)C[C@@H]12
inactive: DU-145 prostate 96.6% | MDA-MB-231 breast 86.9% | RXF 393 renal 64% | SF-268 CNS 76.4% | SF-295 CNS 74.9% | SF-539 CNS 98.7% | UACC-257 melanoma 118% | M14 melanoma 94.3% | HCT-15 colon 75.8% | HT29 colon 67.8% | SNB-75 CNS 58% | SNB-19 CNS 93.4% | U251 CNS 96.4% | SK-MEL-5 melanoma 89.7% | UACC-62 melanoma 97.7% | LOX IMVI melanoma 70.3% | SK-MEL-28 melanoma 112%

CN(C)c1ccc(/C=N/NC(=O)c2ccccc2Nc2cccc(C(F)(F)F)c2)cc1
inactive: K-562 leukemia 77.8% | MDA-MB-231 breast 70.9% | SF-268 CNS 93.7% | SF-295 CNS 111% | SF-539 CNS 105% | UACC-257 melanoma 101% | M14 melanoma 105% | HCT-15 colon 78.2% | HT29 colon 97.2% | SNB-75 CNS 94.4% | SNB-19 CNS 92.7% | U251 CNS 81.1% | PC-3 prostate 76.1% | SK-MEL-5 melanoma 81.8% | UACC-62 melanoma 86.3% | LOX IMVI melanoma 65.3% | SK-MEL-28 melanoma 91.2%

Nc1cc(-c2ccncc2)c[nH]c1=O
inactive: DU-145 prostate 110% | MALME-3M melanoma 123% | MDA-MB-231 breast 115% | RXF 393 renal 125% | SF-268 CNS 103% | SF-539 CNS 104% | UACC-257 melanoma 111% | M14 melanoma 107% | HCT-15 colon 103% | HT29 colon 103% | SNB-75 CNS 76.6% | SNB-19 CNS 111% | U251 CNS 103% | PC-3 prostate 89.1% | SK-MEL-5 melanoma 106% | UACC-62 melanoma 109% | LOX IMVI melanoma 91.7% | SK-MEL-28 melanoma 105%

CCC(=O)OC1CCC2C3CCC(=O)OC3C(C)(CCC(=O)O)CC12C (stereo not drawn)
active: K-562 leukemia 2.12% | SF-295 CNS -18.6% | SF-539 CNS 5.18% | HT29 colon 4.42% | SNB-75 CNS -1.91% | SK-MEL-5 melanoma -83.5%
inactive: MDA-MB-231 breast 19.6% | SF-268 CNS 50.1% | UACC-257 melanoma 55.7% | M14 melanoma 25.8% | HCT-15 colon 24.2% | SNB-19 CNS 62.8% | U251 CNS 28.3% | PC-3 prostate 31.4% | UACC-62 melanoma 45.9% | LOX IMVI melanoma 30.9% | SK-MEL-28 melanoma 59.8%

CC(C)C1=C(O)C2=C(C(=O)C1=O)[C@@]1(C)CCCC(C)(C)[C@@H]1CC2
inactive: DU-145 prostate 81.6% | MDA-MB-231 breast 103% | RXF 393 renal 84.3% | SF-268 CNS 63.4% | SF-295 CNS 43.3% | SF-539 CNS 90% | UACC-257 melanoma 78.7% | M14 melanoma 80.7% | HCT-15 colon 44.2% | HT29 colon 99% | SNB-75 CNS 78.5% | SNB-19 CNS 53.4% | U251 CNS 50% | SK-MEL-5 melanoma 70.1% | UACC-62 melanoma 80% | LOX IMVI melanoma 56.9% | SK-MEL-28 melanoma 73.4%

O=C(COc1cccc(/C=C2\CSc3ccc(Cl)cc3C2=O)c1)c1ccc(Cl)cc1
inactive: K-562 leukemia 17.3% | MDA-MB-231 breast 32% | SF-268 CNS 88.2% | SF-295 CNS 81.2% | SF-539 CNS 80.3% | UACC-257 melanoma 84.6% | M14 melanoma 94.7% | HCT-15 colon 47.9% | HT29 colon 16.7% | SNB-75 CNS 74.7% | SNB-19 CNS 89.1% | U251 CNS 59.9% | PC-3 prostate 43.7% | SK-MEL-5 melanoma 86.1% | UACC-62 melanoma 71.1% | LOX IMVI melanoma 23.8% | SK-MEL-28 melanoma 107%

CCOc1ccccc1/C=N/N1CCCCCC1
inactive: DU-145 prostate 111% | MDA-MB-231 breast 96.3% | RXF 393 renal 99.9% | SF-268 CNS 93.7% | SF-295 CNS 83.8% | SF-539 CNS 109% | UACC-257 melanoma 115% | M14 melanoma 107% | HCT-15 colon 100% | HT29 colon 104% | SNB-75 CNS 77.2% | SNB-19 CNS 108% | U251 CNS 103% | SK-MEL-5 melanoma 94.4% | UACC-62 melanoma 109% | LOX IMVI melanoma 90.3% | SK-MEL-28 melanoma 107%
